Experimental data as given in PubChem BioAssay AID651814 (National Center for Advancing Translational Sciences (NCATS), 2012).
Hit rate of the full screen: of about 2,100 compounds, about 590 (28%) were called active. Inconclusive results (about 42%) are left out. The call rests on the fitted dose curve; in most records, active means well fitted inhibition curve with a large enough effect; inconclusive means small, poorly fitted or top-dose-only effect; inactive means flat fitted curve, though single readings scatter. This is one part of the list.

Target: DNA dC->dU-editing enzyme APOBEC-3F (Homo sapiens) (UniProt Q8IUX4)
Assay: qHTS for inhibitors of Vif-A3F interactions: Cherry picks; further: nearly all actives have a fitted effect of over 70% in size;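 on max response: % of control where 0% means no effect; active compounds raise eYFP fluorescence by blocking Vif-driven A3F loss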
Details: HeLa A3F-eYFP + Vif (tagged APOBEC3F with the HIV-1 protein that degrades it), eYFP fluorescence, 24 h
Outline: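 HeLa cells stably expressing A3F-eYFP plus Vif, cultured overnight, then exposed to compounds at several concentrations for 24 h at 37 deg C. Reduced Vif-driven degradation read as rising eYFP fluorescence (488 nm ex/500-530 nm em) by laser-scanning cytometry; MG132 as positive control.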
Potency means the concentration at half of the fitted maximal effect.

Chain of DNA dC->dU-editing enzyme APOBEC-3F (Homo sapiens) (Q8IUX4 whole entry, looked up): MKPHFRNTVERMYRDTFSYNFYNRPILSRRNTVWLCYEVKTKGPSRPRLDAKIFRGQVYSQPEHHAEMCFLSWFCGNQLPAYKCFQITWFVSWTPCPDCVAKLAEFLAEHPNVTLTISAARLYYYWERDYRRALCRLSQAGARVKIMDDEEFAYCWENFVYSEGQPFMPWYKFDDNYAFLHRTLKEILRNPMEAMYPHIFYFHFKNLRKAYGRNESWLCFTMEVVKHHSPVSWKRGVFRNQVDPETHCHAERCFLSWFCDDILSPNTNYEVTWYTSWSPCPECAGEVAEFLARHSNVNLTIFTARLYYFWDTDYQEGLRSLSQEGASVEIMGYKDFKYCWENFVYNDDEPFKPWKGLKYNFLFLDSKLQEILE

SMILES | Potency | max response
CCCN1C(=O)S/C(=C\c2ccc(N3CCOCC3)o2)C1=O | 2.8 µM (active) | –
CCC(C)Sc1cccc(-c2nc3cc(C)ccn3c2NC2CCCCC2)c1 (stereo not drawn) | – | -1.04% (inactive)
CN(C)c1ccc(/C=C2\Oc3ccc(C#Cc4cccc(N)c4)cc3C2=O)cc1 | 12.5 µM (active) | –
O=c1[nH]c2ccccc2nc1/C=C/c1ccc(F)cc1 | 14 µM (active) | –
CCOC(=O)Cc1csc(NC(=O)c2sc3nc4c(C)cc(C)cc4cc3c2N)n1 | 20.6 µM (active) | –
COc1cccc(/C(O)=C/c2nc3ccc(C(=O)NCCc4cccc(C)c4)cc3[nH]c2=O)c1 | 11.6 µM (active) | –
Cc1cccc(N=C2NC(=O)/C(=C/c3cccn3C)S2)c1 | – | -9.23% (inactive)
Cc1nc(NC(=O)/C=C/c2ccco2)sc1C | – | -21.9% (inactive)
CCOC(=O)c1c(C)sc(-c2c(-c3ccccc3)[nH]c3[nH]c(=O)[nH]c(=O)c23)c1O | – | -22.6% (inactive)
CCCCCCc1cc2cc(-c3nnc(-c4ccccc4)o3)c(=O)oc2cc1O | 3.96 µM (active) | –
COc1ccc(/C=c2\s/c(=C/C(=O)c3ccc(C)cc3)[nH]c2=O)c(OC)c1 | 18.4 µM (active) | –
O=CNc1ccc2c3c(cccc13)-c1ccccc1-2 | 14 µM (active) | –
O=C1/C(=C\c2ccc(O)cc2)SC(=S)N1Cc1ccccc1 | – | -2.14% (inactive)
N#C/C(=C/c1ccc(N2CCOCC2)o1)c1ccc(Cl)cc1 | 4.61 µM (active) | –
C=C(/C=C/c1ccc(N(C)C)cc1)c1nc2ccccc2s1 | 14.6 µM (active) | –
Oc1cccc(Nc2nc(O)c(/C=C3\C=Nc4ccccc43)s2)c1 | 14.6 µM (active) | –
CCOc1cc(C)nc(NCc2ccccc2)n1 | – | -21.9% (inactive)
COc1ccc(NC(=O)/C(C#N)=C/C=C/c2ccco2)cc1 | – | -30% (inactive)
Cc1ccc(NC2=C(Cl)C(=O)N(C3CCCCC3)C2=O)cc1 | – | -3.54% (inactive)
O=c1c2ccccc2nc(/C=C/c2ccc([N+](=O)[O-])o2)n1CCCO | 3.26 µM (active) | –
Cc1cc(C)c(S(=O)(=O)N2CCCCC2CCNC(=O)C(=O)NCc2ccco2)c(C)c1 (stereo not drawn) | – | -24.9% (inactive)
CSc1nc(Sc2ccccc2Cl)c2ccccc2n1 | – | -25.9% (inactive)
CSc1nsc(/C=C/Nc2ccc(F)cc2)c1C#N | – | -9.4% (inactive)
CCN(CC)c1ccc(/C=C/c2ccncc2)cc1 | 4.11 µM (active) | –

SMILES | Potency | max response
O=C1/C(=C/c2ccc([N+](=O)[O-])cc2)Oc2cc(O)ccc21 | – | -5.76% (inactive)
NC(=O)c1c(NC(=O)c2ccccc2)sc2c1CCN(Cc1ccccc1)C2 | 14 µM (active) | –
CS(=O)(=O)Nc1ccc(C2=NN(S(C)(=O)=O)C(c3ccc4c(c3)OCO4)C2)cc1 (stereo not drawn) | 17.7 µM (active) | –
O=C(CSc1n[nH]c(-c2ccccn2)n1)Nc1ccc(Cl)cc1 | – | 0.972% (inactive)
COc1cc(C(=O)OCC(=O)Nc2ccc(N3CCOCC3)cc2)ccc1OCC(C)C | – | 1.41% (inactive)
COc1cc(/C=N/Nc2ccc(Cl)nn2)cc(OC)c1O | – | 2.03% (inactive)
CN1C2=CC=CC=CC2=[N+](C)C12C([N+](=O)[O-])=CC(=[N+]([O-])[O-])C=C2[N+](=O)[O-] (stereo not drawn) | – | -0.344% (inactive)
Cc1cccc(C)c1Nc1nc2ccccc2nc1NS(=O)(=O)c1ccccc1 | – | -12.4% (inactive)
CC1CC(=O)C2=C(C1)OC(N)=C(C#N)C2c1coc2ccccc2c1=O (stereo not drawn) | – | -25.1% (inactive)
Cc1ccc2c(/C=C/c3ccc(N(C)C)cc3)ccnc2c1 | 18.4 µM (active) | –
COc1ccc(C(=O)c2sc3nc(C)cc(-c4cccs4)c3c2N)cc1 | 18.4 µM (active) | –
COc1cccc(N2CCN(Cc3nc4scc(-c5ccccc5)c4c(=O)[nH]3)CC2)c1 | 17.7 µM (active) | –
CC[N+](C)(C(=O)O)/C(=C\c1ccccc1)c1ccnc2ccccc12 (stereo not drawn) | 20.6 µM (active) | –
CC(C)CN(CC(C)C)c1ccc(/C=C/c2ccnc3ccccc23)cc1 | 20.6 µM (active) | –
Cc1ccc(NC(=O)/C=C/c2ccc([N+](=O)[O-])s2)cc1 | 5.17 µM (active) | –
Cc1ccc(NC(=S)N/N=C2\CCCCC2C)cc1 (stereo not drawn) | – | 0.346% (inactive)
Cc1cccc2cc(C#N)c(SCC(=O)N3CC(=O)Nc4ccccc43)nc12 | 4.44 µM (active) | –
COC1=C(OC)C(=O)C(Sc2ccc3ccccc3c2)=CC1=O | – | -9.94% (inactive)
Cc1cc([N+](=O)[O-])ccc1-c1ccc(/C=N/NC(=O)c2ccc(Br)o2)o1 | 18.4 µM (active) | –
Cc1ccc2nc(C)c(C(=O)NN=C3CCCCCC3)n2c1 | – | -15.2% (inactive)
Cc1cc(C)c(/C=C2\C(=O)Nc3ccccc32)[nH]1 | 16.4 µM (active) | –
Cc1cc2nc3c(=O)n(C4CCCCC4)c(=O)[nH]c3nc2cc1N | 16.4 µM (active) | –
CCOC(=O)CSc1nc2c(c(=O)[nH]1)C(C)(CC)Cc1ccccc1-2 (stereo not drawn) | 8.2 µM (active) | –
CCN(CC)C(=O)CSC(Nc1cccc(F)c1)=C(C#N)C#N | – | -4.73% (inactive)

SMILES | Potency | max response
Cn1cccc1/C=C1\SC(=Nc2ccc(O)cc2)NC1=O | 12.5 µM (active) | –
COCc1cc(C)nc(SCC(=O)Nc2ccc3[nH]c(=O)[nH]c3c2)c1C#N | – | 0.302% (inactive)
CCOC(=O)N1CCC(Nc2nc3ccccc3nc2NS(=O)(=O)c2ccc(Cl)cc2)CC1 | – | -1.97% (inactive)
CCc1cc(/C=C/c2ccnc3ccccc23)ccc1N(C)C | 14.6 µM (active) | –
COc1cc(/C=C2/SC(=Nc3ccc(O)cc3)NC2=O)ccc1O | 16.4 µM (active) | –
COc1cc(C(=O)N/N=C/C2CC=CCC2)cc(OC)c1OC (stereo not drawn) | – | -15.3% (inactive)
O=C(O)c1ccccc1N/N=C/c1c(Sc2nnnn2-c2ccccc2)nc2ccccn2c1=O | 9.94 µM (active) | –
Cc1cc(C)c2cc3c(N)c(C(=O)Nc4c(C)[nH]c(=O)[nH]c4=O)sc3nc2c1 | 13 µM (active) | –
N#Cc1cccc(NC(=O)CSc2ccc3c4c(cccc24)C(=O)c2ccccc2-3)c1 | 2.31 µM (active) | –
N#C/C(=C\c1ccc(-c2ccc(F)cc2F)o1)c1nc2ccccc2[nH]1 | 20.6 µM (active) | –
CNc1ccc(/C=C/c2ccnc3ccccc23)cc1 | 14.6 µM (active) | –
COC(=O)c1sc2cc([N+](=O)[O-])cc(SCC(C)C)c2c1N | 13 µM (active) | –
CC(C)c1ccc(NC(=O)Nc2cnccn2)cc1 | – | -23.5% (inactive)
Cc1ccccc1C1CC(c2cccs2)=NN1S(C)(=O)=O (stereo not drawn) | – | -5.18% (inactive)
O=S(=O)([N-]c1nc2ccccc2nc1-[n+]1ccc(-c2ccncc2)cc1)c1ccccc1 | – | -0.136% (inactive)
O=C(Cn1c(=O)n(Cc2ccco2)c(=O)c2sc3ccccc3c21)Nc1ccccc1C(F)(F)F | 14.6 µM (active) | –
COC(=O)c1sccc1S(=O)(=O)N(CC(=O)Nc1cc(F)ccc1F)c1ccc(C)c(C)c1 | – | 4.72% (inactive)
Cc1ccc2nc(/C(C#N)=C/c3ccc(-c4ccc(F)cc4F)o3)[nH]c2c1 | 4.11 µM (active) | –
COc1ccc2nccc(/C=C/c3ccc(N(C)C)cc3)c2c1 | 23.1 µM (active) | –
CC(=O)Nc1ccc(NC(=O)C/C(C)=N/NC(N)=S)cc1 | – | 0.646% (inactive)
CC(C)COc1ccc(C(=O)N/C(=C/c2cccc([N+](=O)[O-])c2)C(=O)O)cc1 | – | -0.401% (inactive)
Cn1ccnc1Sc1nc2ccccc2nc1NS(=O)(=O)c1ccccc1 | – | -9.48% (inactive)
CC(/C=C/c1ccc(N(C)C)cc1)=N\N=C(/N)SC1CC(=O)N(c2ccc(C(=O)O)cc2)C1=O (stereo not drawn) | – | -20.3% (inactive)
COc1ccc(C)cc1NCc1cc(=O)oc2cc(-c3ccccc3)c(O)cc12 | – | -18.7% (inactive)

SMILES | Potency | max response
Cc1c(Cl)cccc1-c1ccc(/C=C(\C#N)c2nc3ccccc3[nH]2)o1 | 20.6 µM (active) | –
COc1ccc(-c2cnc3c(NC=O)cc(-c4cc(OC)c(OC)c(OC)c4)cn23)cc1OC | 15.8 µM (active) | –
N#C/C(=C/c1ccc(N2CCCCCC2)o1)c1ccc(Cl)cc1 | 3.66 µM (active) | –
Cc1ccc(NC(=O)c2ccc(NCC3CCCO3)c([N+](=O)[O-])c2)cc1Cl (stereo not drawn) | 20.6 µM (active) | –
CCOC(=O)c1c(-c2ccc(OC)cc2)csc1/N=C/C1=C(O)CCCC1=O | – | -6.09% (inactive)
N#CCSc1ccccc1NC(=O)COC(=O)CCNC(=O)c1ccc([N+](=O)[O-])cc1 | – | -12% (inactive)
CCOC(=O)C1=C(Cc2ccc(Cl)cc2)C(=O)c2ccccc2C1=O | 16.4 µM (active) | –
CN(/N=C/c1ccc(-c2ccc([N+](=O)[O-])cc2)o1)c1ccccc1 | 0.731 µM (active) | –
COc1cc(/C=C2\SC(=S)N(NC(=O)c3ccccc3OC)C2=O)ccc1O | – | -7.76% (inactive)
O=C(CSc1nc2ccccc2s1)c1cc2ccccc2o1 | – | -2.01% (inactive)
N#C/C(=C/c1ccc(-c2ccc([N+](=O)[O-])cc2)o1)C(=O)Nc1nc(-c2cccs2)cs1 | – | -8.39% (inactive)
COc1ccc(N=Cc2oc3ccc4ccccc4c3c2O)cc1 | 5.17 µM (active) | –
Cc1ccc2nc(-c3ccccn3)c(Nc3ccccc3C)n2c1 | – | -2.29% (inactive)
CS(=O)(=O)Nc1ccc(C2=NN(S(C)(=O)=O)C(c3ccc4nccnc4c3)C2)cc1 (stereo not drawn) | – | -7.65% (inactive)
COc1ccc2cc(-c3nc(Cl)c4c5c(sc4n3)CC(C)CC5)c(=O)oc2c1 (stereo not drawn) | 5.8 µM (active) | –
CCN(CC)c1ccc(/C=C/c2ccnc3ccccc23)cc1 | 6.51 µM (active) | –
COc1ccc(-c2cc(-c3nnc(COC(=O)c4ccncc4)o3)c3ccccc3n2)cc1OC | – | 2.21% (inactive)
CN1C(=O)/C(=C\c2ccc(N(C)C)cc2)OC1=S | 7.9 µM (active) | –
O=C(N=c1ccn(-c2nc3ccccc3nc2NS(=O)(=O)c2ccccc2)cc1)c1cccs1 | – | -18.4% (inactive)
Cc1ccc(N=C2NC(=O)CC(C(=O)Nc3ccc4c(c3)OCO4)S2)cc1 (stereo not drawn) | – | -22.7% (inactive)
O=c1[nH]c2ccccc2n2c(C(F)(F)F)nnc12 | – | -23.2% (inactive)
